These results are taken from PubChem BioAssay (NCATS).

Inconclusive results are not listed. Values without a mark were called inactive. The source made the active and inactive calls. The call rests on the fitted dose curve; in most records, active means well fitted inhibition curve with a large enough effect; inconclusive means small, poorly fitted or top-dose-only effect; inactive means flat fitted curve, though single readings scatter. Residues, ends and D or L forms follow the SMILES beside them. *: point of attachment. Cbz = O=C(OCc1ccccc1)*

Chain of Lysine-specific demethylase 5B (Homo sapiens) (Q9UGL1 whole entry, looked up): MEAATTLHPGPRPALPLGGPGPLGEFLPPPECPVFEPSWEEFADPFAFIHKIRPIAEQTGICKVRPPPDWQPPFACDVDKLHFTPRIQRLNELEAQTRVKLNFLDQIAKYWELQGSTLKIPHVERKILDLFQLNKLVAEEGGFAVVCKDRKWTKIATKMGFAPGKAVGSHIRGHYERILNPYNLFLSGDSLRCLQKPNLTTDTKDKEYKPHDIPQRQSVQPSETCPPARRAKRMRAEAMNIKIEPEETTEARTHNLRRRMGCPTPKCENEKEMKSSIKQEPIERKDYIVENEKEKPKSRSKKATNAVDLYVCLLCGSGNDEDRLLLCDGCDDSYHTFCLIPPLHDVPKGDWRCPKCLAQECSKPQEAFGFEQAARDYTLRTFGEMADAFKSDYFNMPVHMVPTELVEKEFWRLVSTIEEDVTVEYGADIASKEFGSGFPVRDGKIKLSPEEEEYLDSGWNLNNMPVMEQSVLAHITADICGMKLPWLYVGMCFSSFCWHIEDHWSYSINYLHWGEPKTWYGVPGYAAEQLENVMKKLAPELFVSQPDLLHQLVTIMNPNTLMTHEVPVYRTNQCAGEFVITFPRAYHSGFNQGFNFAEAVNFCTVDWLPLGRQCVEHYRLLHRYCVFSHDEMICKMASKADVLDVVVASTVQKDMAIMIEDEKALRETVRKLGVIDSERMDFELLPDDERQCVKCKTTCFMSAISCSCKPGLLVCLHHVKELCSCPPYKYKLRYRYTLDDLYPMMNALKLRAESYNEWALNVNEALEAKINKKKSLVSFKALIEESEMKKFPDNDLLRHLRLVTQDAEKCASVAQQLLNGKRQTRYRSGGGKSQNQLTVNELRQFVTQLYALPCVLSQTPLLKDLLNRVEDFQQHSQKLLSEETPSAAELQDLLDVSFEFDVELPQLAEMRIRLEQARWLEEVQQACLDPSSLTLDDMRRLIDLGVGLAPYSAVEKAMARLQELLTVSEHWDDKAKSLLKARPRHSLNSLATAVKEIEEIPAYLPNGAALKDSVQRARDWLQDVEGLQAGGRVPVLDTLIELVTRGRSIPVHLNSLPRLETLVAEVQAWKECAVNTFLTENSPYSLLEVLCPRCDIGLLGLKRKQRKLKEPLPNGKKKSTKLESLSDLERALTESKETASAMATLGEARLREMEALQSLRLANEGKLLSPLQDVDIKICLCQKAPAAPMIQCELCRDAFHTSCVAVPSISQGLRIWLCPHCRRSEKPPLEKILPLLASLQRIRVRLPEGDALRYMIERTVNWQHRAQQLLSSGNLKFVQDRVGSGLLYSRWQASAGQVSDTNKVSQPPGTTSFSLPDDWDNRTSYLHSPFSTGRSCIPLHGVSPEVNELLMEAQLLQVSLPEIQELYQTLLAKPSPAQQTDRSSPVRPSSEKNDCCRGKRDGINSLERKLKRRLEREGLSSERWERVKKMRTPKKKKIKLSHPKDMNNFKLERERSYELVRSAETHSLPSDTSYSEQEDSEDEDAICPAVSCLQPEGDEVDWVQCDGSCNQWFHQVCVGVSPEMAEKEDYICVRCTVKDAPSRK

The target of this experiment is Lysine-specific demethylase 5B (Homo sapiens) (UniProt Q9UGL1). The experiment can be described thus: Optimization screen for KDM5B Histone Demethylases FDH coupled qHTS against the LOPAC library (AID 1347166). Further: 0% is about no effect. The settings on record: KDM5B demethylation, FDH-coupled NADH fluorescence (FDH is formaldehyde dehydrogenase); at 57.5 µM (top of the series). In outline:
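KDM5BDeltaAP (200nM final) in 50mM HEPES pH 7.5, 0.01% Tween-20 was preincubated with compound for 10 min at room temperature. A substrate mix of 12.5uM H3K4Me3, 25uM a-ketoglutarate, ascorbate, Fe2+, NAD+ and formaldehyde dehydrogenase was then added. NADH fluorescence (340/450 nm) was read initially and after 30 min.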
(In general: Quantitative high-throughput screening tests each substance at several concentrations.)
Consider `CC(C)Cn1c(=O)n(C)c(=O)c2[nH]cnc21`, for which the activity, negative = inhibition is -4.21%.
On to `N=C(N)SCCc1cnc[nH]1`, for which the activity, negative = inhibition was -14.3%.
The same measure for `COc1ccccc1N1CCN(CCCCNC(=O)c2ccc3ccccc3c2)CC1`: -7.43%.
Turning to `CCCn1c(=O)c2[nH]c(-c3ccc(S(=O)(=O)O)cc3)nc2n(CCC)c1=O`, the activity, negative = inhibition is 2090%.
The same measure for `CCCn1c(=O)c(C)cn2nc(N)nc12`: -3980% (active); for `CC(C)NCC(O)COc1ccc(CC(N)=O)cc1` (stereo not drawn): -1.35%; for `CN1CCCC1CCOC(C)(c1ccccc1)c1ccc(Cl)cc1` (stereo not drawn): -0.721%.
The same measure for `CCCCCCC(=O)OC1CC(C)(C)NC(C)(C)C1`: -0.896%; for `COc1ccc(-c2ccc(N)[n+](CCCC(=O)O)n2)cc1`: -3.69%.
As to `CCCn1c(=O)c2c(ncn2C)n(CCC)c1=O`, the activity, negative = inhibition is -2.62%.
In the case of `CN(CC[C@@H](Oc1ccc(C(F)(F)F)cc1)c1ccccc1)CC(=O)O`, the activity, negative = inhibition is -7.4%.
The same measure for `N[C@@H](Cc1ccc(F)cc1)C(=O)O`: -14.8%.
Regarding `C#CCn1c(=O)c2c(ncn2C)n(C)c1=O`, the activity, negative = inhibition is -2.26%.
The same measure for `O=C(OCCN1CCOCC1)C1(c2ccccc2)CCCCC1`: -17.1%; for `Cc1cc(Cn2cnc3c2C[C@@H](C(=O)O)N(C(=O)C(c2ccccc2)c2ccccc2)C3)ccc1N`: 0.747%; for `N[C@@H](Cc1c[nH]c2ccccc12)C(=O)O`: -20.4%.
`CCn1c(=O)[nH]c2cc(Cl)c(Cl)cc21`: the activity, negative = inhibition is -0.178%.
The figure for `Cc1cccc(C)c1OCC(N)C(C)C` (stereo not drawn) is -17.4%; for `O=C(O)CCC/C=C\C[C@@H]1[C@@H](/C=C/[C@H](O)C2Cc3ccccc3C2)[C@@H](F)C[C@@H]1O` it is -5.83%; for `CC(=O)O[C@H]1CC2(C)[C@@H](C[C@@H](O)[C@H]3[C@@]4(C)CC[C@@H](O)[C@@H](C)[C@@H]4CC[C@@]32C)C1=C(CCC=C(C)C)C(=O)O` (stereo partly drawn) it is -4.8%.
On to `O=[N+]([O-])c1cccc2cn[nH]c12`, for which the activity, negative = inhibition was -3.93%.
For `Nc1ccc(N2C(=O)c3ccccc3C2=O)c(Cl)c1`, the activity, negative = inhibition is -4.03%.
The same measure for `O=S(=O)(c1cccc2c(Cl)cccc12)N1CCCNCC1`: 1.08%; for `CC(C)[C@H](NC(=O)OCc1ccccc1)C(=O)N[C@H](C=O)Cc1ccccc1` (Cbz-Val-Phe-aldehyde): 6.73%.
The figure for `CC1CNCCN1S(=O)(=O)c1cccc2cnccc12` (stereo not drawn) is -12.8%; for `N[C@H](C(=O)O)[C@H](O)C(=O)O` it is -0.47%; for `Cn1c(=O)c2[nH]c(-c3ccc(S(=O)(=O)O)cc3)nc2n(C)c1=O` it is 39.3%.
The figure for `C=CCNc1ncnc2ccc(Br)cc12` is -0.201%; for `c1ccc2c(c1)CC(N1CCN(c3cccc4c3OCCO4)CC1)C2` it is -5.51%.
In the case of `NCCCNCCCCNCCCN`, the activity, negative = inhibition is -4.41%.
The same measure for `CCCCCC(O)CCCC(=O)O` (stereo not drawn): -6.03%; for `CN(C)CCC(c1ccc(Br)cc1)c1ccccn1` (stereo not drawn): -1.47%; for `CC1=C(C(=O)O)N2C(=O)[C@@H](NC(=O)C(N)C3=CCC=CC3)[C@H]2SC1` (stereo partly drawn): -22.8%.
